The values below come from PubChem BioAssay AID624296 (National Center for Advancing Translational Sciences (NCATS), 2012).

The campaign covered roughly 350,000 compounds. About 9,900 (2.8%) were called active. Roughly 15% stayed inconclusive and do not appear here. Calls follow the shape of the dose curve; as a rule, active = well fitted activation curve with a large enough effect; inconclusive = small, poorly fitted or top-dose-only effect; inactive = no such curve, though single readings can be large or run the other way. Shown is part of a subset that was picked to be rich in actives. Where a call stands in place of a potency, no number is given.
Potency is read from the fitted curve at half-maximal effect.

The experiment can be described thus: A quantitative high throughput screen for small molecules that induce DNA re-replication in MCF 10a normal breast cells. Also: nearly all actives have a fitted effect of over 50% in size. The following applies: MCF 10A DNA re-replication, Hoechst nuclear intensity, 48 h; series mostly up to 46.1 µM. The text has this: H Molecular Libraries Probe Production Network [MLPCN]
NIH Chemical Genomics Center [NCGC]
Assay Provider: Melvin DePamphilis, NICHD, NIH
Eukaryotic cells normally restrict genome duplication to once per cell division. When this process is aberrant, DNA re-replication occurs when cells reinitiate DNA replication before the first round of replication is complete. DNA re-replication induces the DNA damage response, arrests cell proliferation, and triggers apoptosis. The cell cycle components cyclin A, Cdt-1, Cdc6 and geminin are critical regulators of this process and their misregulation results in DNA re-replication in normal and cancer cells. To identify compounds that induce re-replication in normal cells, an image-based assay was used to measure DNA content of nuclei, as detected by the fluorescent DNA binding dye, Hoechst. Cell nuclei were imaged by a fluorescence scanning plate imager and compounds that induce DNA re-replication were identified by the increase of nuclei with elevated fluorescence intensity
For screening, 250 cells in 5 uL/well were dispensed into black clear 1536-well plates (Aurora) using a solenoid-based dispenser. Following transfer of 23 nL compound or DMSO vehicle by a pin tool, the plates were incubated 48 hr at 37 C and 5% CO2. After addition of 1 uL/well Hoescht stain, the plates were incubated 40 min at 37 C, 5% CO2 and total intensity of fluorescent objects (nuclei) were enumerated by an Acumen Explorer Ex3 (TTP LabTech) fluorescence scanning plate imager (405 nm excitation, 500-530 nm emission).
Keywords: NIH Roadmap, MLPCN, MLI, MLSMR, qHTS, NCGC, DNA replication, cancer
`CCNC[C@H](O)c1cccc(O)c1`: the Potency entry is “inactive”.

Take `C=CCN1CCC23c4c5ccc(O)c4O[C@H]2C(=O)CC[C@@]3(O)C1C5` (stereo not given in full): the Potency entry was “inactive”.

Turning to `C=C(C)C1(CCCC)C(=O)NC(=S)NC1=O`, the Potency result is “inactive”.

`CCOC(=O)c1c(N)n(CCN2CCOCC2)c2nc3ccccc3nc12`: the Potency entry is “inactive”.

For the compound `c1ccc2sc(SNC3CCCCC3)nc2c1`, the Potency result is “inactive”.

On to `O=c1c2ccccc2nc(/C=C/c2ccco2)n1-c1ccccc1O`, for which the Potency is 23.1 µM (active).

As to `C/C(CCc1c[nH]c2ccccc12)=N\O`, the Potency result is “inactive”.

As for `Cc1cc(C)c2c(c1)NP(=S)(c1ccccc1)N2` (stereo not given), the Potency entry is “inactive”.

Take `CC(=O)C1(O)CCC2C3CCC4=C(Cl)C(=O)CCC4(C)C3CCC21C` (stereo not given): the Potency entry was “inactive”.

In the case of `COc1c(O)ccc2c1-c1c3c(cc4c1C(C2)N(C)CC4)OCO3` (stereo not given), the Potency entry is “inactive”.

`COc1ccc2c3c1O[C@H]1C[C@@H](O)C=C[C@@]31CCN(C)C2`: the Potency entry is “inactive”.

Consider `CCNc1nc2[nH]c(=O)c3c(c2s1)OC(N)=C(C#N)C3c1cccs1` (stereo not given), for which the Potency result was “inactive”.

`Cc1cccc([C@H](C)c2cnc[nH]2)c1C`: the Potency result is “inactive”.

Regarding `O=c1[nH]c(CN2CC=C(c3ccccc3)CC2)nc2scc(-c3cccs3)c12`, the Potency is 25.9 µM (active).

With `CCOc1ccc(CN(CCCl)CCCl)cc1C(=O)OC`, the Potency entry was “inactive”.

In the case of `CN=C(NC#N)NCCSCc1nc[nH]c1C`, the Potency entry is “inactive”.

For the compound `CCC1(CC(C)c2ccccc2)C(=O)NC(=O)NC1=O` (stereo not given), the Potency result is “inactive”.

For `CCOC(=O)C1(c2ccccc2)CCN(CC(O)c2ccc(NC(C)=O)cc2)CC1` (stereo not given), the Potency entry is “inactive”.

For `COc1ccc(C2CC(c3cccs3)=NN2c2nc(C)c(C(C)=O)s2)cc1OC` (stereo not given), the Potency was 3.26 µM (active).

In the case of `CN(C)CC1Oc2ccccc2OC1(O)c1ccccc1` (stereo not given), the Potency was 2.59 µM (active).

For the compound `c1ccc(C(CN2CCCCC2)c2ccccc2)cc1`, the Potency result was “inactive”.

For `CC(=O)OC1C([N+]2(C)CCCCC2)C[C@H]2C3CC[C@H]4C[C@H](OC(C)=O)C([N+]5(C)CCCCC5)CC4(C)C3CCC12C` (stereo not given in full), the Potency result was “inactive”.

With `COC(=O)[C@@H]1C(OC(=O)c2ccccc2)CC2CCC1N2C` (stereo not given in full), the Potency entry is “inactive”.

Take `Cn1cc(C(=O)OCC(=O)N2CCCC2)c2ccccc21`: the Potency entry is “inactive”.

Take `NC(=O)Cn1cc(C(=O)c2ccccc2F)c2ccccc21`: the Potency is 0.58 µM (active).

For the compound `c1cc2c(cc1C1OCC3C(c4ccc5c(c4)OCO5)OCC13)OCO2` (stereo not given), the Potency result is “inactive”.

On to `Brc1cc(Br)c(Oc2cc(Br)c(Br)cc2Br)cc1Br`, for which the Potency is 14.6 µM (active).

With `C[C@]12CC[C@H](O)CC1=C([N+](=O)[O-])CC1C2CC[C@@]2(C)C1CC[C@@H]2O` (stereo not given in full), the Potency entry is “inactive”.

As to `CNC(C)[C@@H](O)c1ccccc1` (stereo not given in full), the Potency result is “inactive”.

For the compound `CC[C@]1(C(=O)OC)[C@H]2C(=O)N(Cc3ccccc3)C(=O)[C@H]2[C@H]2CN=C(SCc3ccc(C#N)cc3)N21`, the Potency entry is “inactive”.

Regarding `C[C@]12CCCCC1=CC(=O)C1C2CC[C@@]2(C)C1C[C@@H](F)[C@@H]2O` (stereo not given in full), the Potency result was “inactive”.

For the compound `COc1ccc2cc1Oc1ccc(cc1)C[C@H]1c3cc(c(OC)cc3CCN1C)Oc1c(O)c(OC)cc3c1[C@H](C2)N(C)CC3`, the Potency was 20.6 µM (active).

Take `CCN1C(=O)NC(=O)C2(CCCC2)C1=O`: the Potency entry was “inactive”.

On to `CCC1(c2ccccc2)C(=O)NC(=O)N(C)C1=O` (stereo not given), for which the Potency result was “inactive”.

In the case of `CC[N+]1(CCOC(=O)C(O)(c2ccccc2)c2ccccc2)CCCCC1`, the Potency result was “inactive”.

As to `O=C(N/N=C/c1ccc([N+](=O)[O-])o1)c1cc([N+](=O)[O-])cc([N+](=O)[O-])c1O`, the Potency result is “inactive”.

Turning to `O=[N+]([O-])c1cnc2ccc3ccccc3c2c1`, the Potency entry was “inactive”.

Regarding `Oc1ccc2c3c1OC1[C@H](O)CC[C@@]4(O)[C@@H](C2)N(CC2CC2)CC[C@]314` (stereo not given in full), the Potency entry was “inactive”.

Consider `Cc1nc2ccccc2c(=O)n1-c1ccc(Cl)cc1Cl`, for which the Potency entry was “inactive”.

Take `Cc1cc2ccccn2c1C(C[N+](=O)[O-])c1c(F)cccc1Cl` (stereo not given): the Potency is 3.26 µM (active).

`CC1([N+](=O)[O-])COP(=O)(Nc2ccc(F)cc2)OC1` (stereo not given): the Potency result was “inactive”.

As for `C[C@@H]1C[C@@H]2O[C@H]2/C=C\C=C\C(=O)Cc2c(Cl)c(O)cc(O)c2C(=O)O1`, the Potency was 9.2 µM (active).

As to `CNCC[C@H](Oc1ccc(C(F)(F)F)cc1)c1ccccc1`, the Potency entry is “inactive”.

With `CCOC(=O)c1c(N)n(Cc2ccccc2)c2nc3ccccc3nc12`, the Potency entry is “inactive”.

For the compound `C/C(=N/O)c1ccc2ccc3ccccc3c2c1`, the Potency was 25.9 µM (active).

With `COc1ccc2c(c1)NP(=S)(c1ccccc1)N2` (stereo not given), the Potency result was “inactive”.

For `CC1CNCCN1c1ccc(Cl)cc1` (stereo not given), the Potency entry is “inactive”.

Take `CCOC(=O)CC(SP1(=S)OCC2(CCCCO2)C(C2CCCCO2)O1)C(=O)OCC` (stereo not given): the Potency entry was “inactive”.

As to `CN1CCCC(=C(c2cccs2)c2cccs2)C1`, the Potency entry is “inactive”.

Take `CCC(=O)OC(Cc1ccccc1)(c1ccccc1)C(C)CN(C)C` (stereo not given): the Potency result is “inactive”.

On to `C[C@]12CCC3C(CC[C@H]4[C@H](O)[C@H](O)CC[C@]34C)C1CC[C@@H]2O` (stereo not given in full), for which the Potency entry is “inactive”.

Take `CC1C(=O)OC2CCN3CC=C(COC(=O)C(C)(O)C1(C)O)C23` (stereo not given): the Potency result is “inactive”.

Regarding `CC(CC(C#N)(c1ccccc1)c1ccccc1)N1CCCCC1` (stereo not given), the Potency entry is “inactive”.

For `N#Cc1ccc(Cn2cc(C(=O)c3ccco3)c3ccccc32)cc1`, the Potency result was “inactive”.

Turning to `O=c1c2ccccc2nc(-c2ccco2)n1-c1ccc(Br)cn1`, the Potency result is “inactive”.

Take `Cc1ncc(CC(=O)n2cc(C(=O)c3cc(Cl)ccc3O)cn2)s1`: the Potency was 10 µM (active).

Turning to `COc1cc(OC)cc(C2(C#N)CCN(C)CC2)c1`, the Potency result is “inactive”.

As for `Nc1ccc(Cc2ccc(N)c(Cl)c2)cc1Cl`, the Potency result is “inactive”.

For `O=C1NC(=O)C(Cc2ccccc2)C(=O)N1`, the Potency entry is “inactive”.

In the case of `CC1CCCN1CCC(C(N)=O)(c1ccccc1)c1ccccc1` (stereo not given), the Potency result was “inactive”.

In the case of `O=C1NC(=O)C(CCOc2ccccc2)(CCc2ccccc2)C(=O)N1`, the Potency result is “inactive”.

`CCc1ccc(OCC(=O)N2CCN(CC(=O)Nc3ccccc3Cl)CC2)cc1`: the Potency result is “inactive”.

As for `CCC(=O)c1ccc(OCC(=O)N2CCN(CC(=O)Nc3ccc(C)cc3)CC2)cc1`, the Potency entry is “inactive”.

As to `COC1=C[C@@H]2[C@@H]3Cc4ccc(OC)c(O)c4[C@]2(CCN3C)CC1=O`, the Potency entry is “inactive”.

Regarding `COc1cc(Cn2c(N)c(C(=O)NCc3ccco3)c3nc4ccccc4nc32)cc(OC)c1OC`, the Potency is 2.31 µM (active).

As to `COc1cc(-n2c(=S)[nH]c3ccc(C)cc3c2=O)c(Cl)cc1Cl`, the Potency is 13 µM (active).

`C[C@]12CCC3C(CC[C@H]4[C@H](O)[C@H](O)CC[C@]34C)C1CCC2=O` (stereo not given in full): the Potency result is “inactive”.

As for `N#CC1=C(N)Oc2c(c(=O)oc3ccccc23)C1c1ccccc1OC(=O)c1cccs1` (stereo not given), the Potency is 20.6 µM (active).

On to `Cc1ncsc1CCCl`, for which the Potency entry was “inactive”.

Consider `Cc1cc(-c2ccc(N)c(C)c2)ccc1N`, for which the Potency result was “inactive”.
